About 2,000 (36%) of roughly 5,500 compounds were called active. Roughly 18% stayed inconclusive and do not appear here. No stated cut-off is given here; in the data, active means normalized growth mostly below about 0.91 (no sharp cut-off); inconclusive means no clear call, values can overlap the other calls; inactive means mostly above about 0.92. Some of the results follow.
Assay: chemical genetic growth profiling, strain panel (AID 1159580);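 further: tested at 20 µM; growth read once vehicle control cultures reached saturation at 30 °C; 1 = growth at the plate median or of vehicle wells; lower values mean less growth of the strain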
Settings: S. cerevisiae deletion strains, growth OD

Measured: normalized growth

CC(=O)Nc1cccc(O)c1
inactive: locus YAL013W, strain DEP1, active compounds read low 1 | locus YAL021C, strain ccr4, active compounds read low 1.01 | locus YAL026C, strain drs2, active compounds read low 1.03 | locus YAL030W, strain snc1, active compounds read low 1.01 | locus YBL061C, strain skt5, active compounds read low 1.01 | locus YBR009C, strain hhf1, active compounds read low 0.984 | locus YBR021W, strain FUR4, active compounds read low 1.01 | locus YBR023C, strain chs3, active compounds read low 1.03 | locus YBR171W, strain sec66, active compounds read low 1.02 | locus YBR229C, strain ROT2, active compounds read low 1.01 | locus YBR231C, strain swc5, active compounds read low 1 | locus YBR279W, strain paf1, active compounds read low 1.02 | locus YCL011C, strain gbp2, active compounds read low 1.04 | locus YCL016C, strain dcc1, active compounds read low 1.05 | locus YCL029C, strain bik1, active compounds read low 0.993 | locus YCL061C, strain MRC1, active compounds read low 1.01 | locus YCL069W, strain vba3, active compounds read low 1.01 | locus YCR088W, strain abp1, active compounds read low 1.02 | locus YDL005C, strain med2, active compounds read low 1.02 | locus YDL035C, strain GPR1, active compounds read low 0.992 | locus YDL040C, strain nat1, active compounds read low 0.999 | locus YDL074C, strain BRE1, active compounds read low 1.02 | locus YDL101C, strain DUN1, active compounds read low 1.02 | locus YDL134C, strain PPH21, active compounds read low 0.983 | locus YDL185W, strain tfp1, active compounds read low 0.993 | locus YDL192W, strain arf1, active compounds read low 1.01 | locus YDR001C, strain nth1, active compounds read low 1.01 | locus YDR069C, strain doa4, active compounds read low 1.03 | locus YDR101C, strain arx1, active compounds read low 0.989 | locus YDR137W, strain rgp1, active compounds read low 1.03 | locus YDR150W, strain NUM1, active compounds read low 0.998 | locus YDR159W, strain sac3, active compounds read low 0.954 | locus YDR162C, strain NBP2, active compounds read low 0.999 | locus YDR195W, strain ref2 0.986 | locus YDR297W, strain sur2, active compounds read low 0.998 | locus YDR318W, strain mcm21, active compounds read low 1.01 | locus YDR334W, strain swr1, active compounds read low 1.02 | locus YDR335W, strain msn5, active compounds read low 1.01 | locus YDR388W, active compounds read low 0.998 | locus YDR392W, strain spt3, active compounds read low 0.99 | locus YDR502C, strain sam2, active compounds read low 0.986 | locus YEL003W, strain gim4, active compounds read low 1 | locus YEL037C, strain rad23, active compounds read low 1 | locus YEL061C, strain CIN8 (second series), active compounds read low 1 | locus YEL061C, strain CIN8, active compounds read low 1.01 | locus YER015W, strain faa2, active compounds read low 1.02 | locus YER016W, strain bim1, active compounds read low 1.03 | locus YER110C, active compounds read low 1 | locus YER111C, strain swi4, active compounds read low 1.01 | locus YER155C, strain BEM2 (second series), active compounds read low 0.999 | locus YER155C, strain BEM2, active compounds read low 1.01 | locus YER167W, strain BCK2, active compounds read low 1 | locus YFR010W, strain ubp6, active compounds read low 0.994 | locus YGL078C, strain dbp3, active compounds read low 0.994 | locus YGL086W, strain mad1, active compounds read low 0.99 | locus YGL167C, strain pmr1, active compounds read low 1.01 | locus YGL173C, strain kem1, active compounds read low 0.987 | locus YGL227W, strain vid30, active compounds read low 1.02 | locus YGL240W, strain doc1, active compounds read low 0.977 | locus YGL248W, strain PDE1, active compounds read low 1.02 | locus YGL253W, strain hxk2, active compounds read low 1.04 | locus YGR078C, strain PAC10, active compounds read low 1.01 | locus YGR135W, strain pre9, active compounds read low 1.02 | locus YGR252W, strain gcn5, active compounds read low 1 | locus YHR013C, strain ard1, active compounds read low 1.04 | locus YHR027C, strain rpn1, active compounds read low 1.01 | locus YHR030C, strain SLT2, active compounds read low 1 | locus YHR079C, strain IRE1 (second series), active compounds read low 0.997 | locus YHR094C, strain hxt1, active compounds read low 0.997 | locus YHR129C, strain ARP1, active compounds read low 1.01 | locus YHR142W, strain chs7, active compounds read low 1.04 | locus YHR200W, strain rpn10, active compounds read low 0.996 | locus YIL066C, strain RNR3, active compounds read low 1 | locus YIL073C, strain SPO22, active compounds read low 1.02 | locus YIL125W, strain kgd1, active compounds read low 0.994 | locus YIR030C, strain dcg1, active compounds read low 0.991 | locus YJL092W, strain hpr5, active compounds read low 1.01 | locus YJL095W, strain BCK1 (second series), active compounds read low 1.03 | locus YJL095W, strain BCK1, active compounds read low 1.03 | locus YJL115W, strain asf1, active compounds read low 1.02 | locus YJL129C, strain trk1, active compounds read low 1.04 | locus YJL134W, strain LCB3, active compounds read low 1.02 | locus YJL154C, strain vps35, active compounds read low 1.01 | locus YJL164C, strain tpk1, active compounds read low 1.03 | locus YJL166W, strain qcr8, active compounds read low 0.982 | locus YJL168C, strain set2, active compounds read low 1.02 | locus YJL187C, strain SWE1 (second series), active compounds read low 1.02

— PubChem BioAssay AID1159580 (chemical genetic matrix, 2015)
